Active and inactive are the calls of the source. How the source made its calls: active means hit-call score of the fitted dose curve at least 0.9, where 1 is the maximum; inactive means score below 0.9.
test: APR_HepG2_MitoMembPot_1hr: Apredica 1-hour HepG2 Assay for Mitochondrial Membrane Potential (AID 2282675); settings: imaging, actives raise or lower the signal
Procedure: APR_HepG2_1hr is a cell-based, multiplexed-readout assay that uses HepG2, a human liver cell line, with measurements taken at 1 hour after chemical dosing in a 384-well plate.APR_HepG2_MitoMembPot_1hr is one of 10 assay component(s) measured or calculated from the APR_HepG2_1hr assay. It is designed to make measurements of dye binding, a form of membrane potential reporter, as detected with fluorescence intensity signals by HCS Fluorescent Imaging technology.Data from the assay component APR_HepG2_MitoMembPot_1hr was analyzed into 1 assay endpoint. This assay endpoint, APR_HepG2_MitoMembPot_1hr, was analyzed with bidirectional fitting relative to DMSO as the negative control and baseline of activity. Using a type of membrane potential reporter, gain or loss-of-signal activity can be used to understand changes in the signaling. Furthermore, this assay endpoint can be referred to as a primary readout, because this assay has produced multiple assay endpoints where this one serves a signaling function. To generalize the intended target to other relatable targets, this assay endpoint is annotated to the cell morphology intended target family, where the subfamily is organelle conformation.
Cells were treated with dimethyl sulfoxide (DMSO) as a solvent control at a final concentration of 0.5% v/v or with compounds in DMSO with a resulting final DMSO concentration of 0.5% v/v. Compound treatment was done at concentrations of 0.39, 0.78, 1.56, 3.12, 6.24, 12.5, 25, 50, 100, and 200 uM in duplicate on each plate. Cells were treated with compounds for 1, 24, or 72 hr. Carbonyl […] m-chloro-phenylhydrazone (CCCP) and taxol were used as positive controls for mitochondrial function and cytoskeletal stability, respectively; DMSO served as the negative control for this experiment. Cells were fixed by the direct addition of 50 uL formaldehyde in Hank's Balanced Salt Solution (HBSS) to a final concentration of 3.7%. After incubation in the fixation medium for 30 min at room temperature (293-298 K), cells were rinsed twice with HBSS and treated with cell permeabilization buffer (16 uL of 0.5% Triton X-100) for 10 min at room temperature (293-298 K) before labeling. For mitochondrial membrane potential and mitochondrial measurements, pre-fixed cells were incubated with 50 uL of MitoTracker Red CMXRos (Invitrogen) at a concentration of 250 nM for 30 min before fixation. In the remaining cases, post-fixed cells were labeled by incubation with a multiplexed mixture of primary antibodies in HBSS for 60 min at room temperature (293-298 K) to detect immunoreactivity of c-Jun (1:500), phospho-histone H3 (1:100), phospho-histone H2A.x (1:200), p53 (1:400), alpha-tubulin (1:200) and Hoechst 33342 (2 ug/mL). Cells were labeled for multiplexed imaging on two separate plates: a) Hoechst 33342, MitoTracker Red, phospho-histone H3, and alpha-tubulin, and b) Hoechst 33342, phospho-histone H2A.x, and c-Jun. A final rinse with HBSS (50 uL) was performed before analysis. The primary and secondary antibodies for the proteins were phospho-histone H3 (rabbit anti-phospho-histone H3 and FITC-donkey anti-rabbit IgG), phospho-histone H2A.x (mouse anti-phospho-histone H2A.x and FITC-donkey anti-mouse IgG), c-Jun (rabbit anti-phospho-c-Jun and Cy3-donkey anti-rabbit IgG), p53 (sheep anti-p53 and Cy5-donkey anti-sheep IgG), alpha-tubulin (mouse anti-alpha-tubulin and Cy5-donkey anti-mouse IgG). These antibodies are available as the CellCiphr HepG2 assay kit (Millipore).Digital images of each well were captured using a Cellomics ArrayScan VTI (Thermo Scientific Cellomics) (0.8 NA objective, 0.63x optical coupler, and XF-93 filter set) at 20x magnification. The images were acquired using the autofocus feature of the ArrayScan instrument, which entails the following steps. First, the camera focuses on channel 1 (Hoechst 33342), where nuclei are identified. Second, a Z offset of 1 um is used for capturing mitochondria (MitoTracker Red). […]

SMILES	outcome
C#CC(C)(C)NC(=O)c1cc(Cl)cc(Cl)c1	inactive
CCc1cccc(C)c1N(C(=O)CCl)C(C)COC (stereo not given)	inactive
CN1COCN(Cc2cnc(Cl)s2)C1=N[N+](=O)[O-]	inactive
CON=C(C(=O)OC)c1ccccc1CON=C(C)c1cccc(C(F)(F)F)c1	inactive
O=c1ccc(=O)[nH][nH]1	inactive
CCOC(=O)CC(SP(=O)(OC)OC)C(=O)OCC (stereo not given)	inactive
CCOP(=S)(OCC)OC(Cl)C(Cl)(Cl)Cl (stereo not given)	inactive
CN(C)NC(=O)CCC(=O)O	inactive
COc1ccc(C(=CC(=O)N2CCOCC2)c2ccc(Cl)cc2)cc1OC	inactive
C[N+]1(C)CCCCC1	inactive
CC(Oc1cccc(Cl)c1)C(=O)O (stereo not given)	inactive
Nc1c(Cl)cc([N+](=O)[O-])cc1Cl	inactive
CCc1cccc(CC)c1N(COC)C(=O)CCl	inactive
CN(C)C(=O)Nc1cccc(C(F)(F)F)c1	inactive
COP(=O)(OC)SCn1c(=O)oc2cc(Cl)cnc21	inactive
CCCCN(CC)c1c([N+](=O)[O-])cc(C(F)(F)F)cc1[N+](=O)[O-]	inactive
CCOP(=O)(OCC)Oc1cc(C)nc(C(C)C)n1	inactive
N#CSCSC#N	inactive
COP(=O)(OC)OC(Br)C(Cl)(Cl)Br (stereo not given)	inactive
CC1=NNC(=O)N(/N=C/c2cccnc2)C1	inactive

SMILES	outcome
Nc1nc(N)nc(NC2CC2)n1	inactive
CCCCOC(=O)c1ccccc1C(=O)O	inactive
CNC(=O)ON=C(SC)C(=O)N(C)C	inactive
CSc1nc(NC(C)C)nc(NC(C)C)n1	inactive
CN(C)[C@@H]1C(=O)C(C(N)=O)=C(O)[C@@]2(O)C(=O)C3=C(O)c4c(O)cccc4[C@@](C)(O)[C@H]3[C@H](O)[C@@H]12	inactive
S=C1NCCN1	inactive
CCOP(=S)(OCC)Oc1ccc2c(C)c(Cl)c(=O)oc2c1	inactive
C#CCC1=C(C)C(OC(=O)C2C(C=C(C)C)C2(C)C)CC1=O (stereo not given)	inactive
C[Si](Cn1cncn1)(c1ccc(F)cc1)c1ccc(F)cc1	inactive
CCOP(=S)(OCC)Oc1cc(C)nc(C(C)C)n1	inactive
CCC(=NOC/C=C/Cl)C1=C(O)CC(C2CCOCC2)CC1=O (stereo not given)	inactive
CNC(=O)Oc1cccc2c1OC(C)(C)O2	inactive
CSc1nnc(C(C)(C)C)c(=O)n1N	inactive
COc1cccc(C(=O)NN(C(=O)c2cc(C)cc(C)c2)C(C)(C)C)c1C	inactive
Cc1nn(-c2cc(NS(C)(=O)=O)c(Cl)cc2Cl)c(=O)n1C(F)F	inactive
CNc1cnn(-c2cccc(C(F)(F)F)c2)c(=O)c1Cl	inactive
CCOP(=S)(OCC)SCCSCC	inactive
CCc1cnc(C2=NC(C)(C(C)C)C(=O)N2)c(C(=O)O)c1 (stereo not given)	inactive
CCCOc1nn(C(=O)NS(=O)(=O)c2ccccc2C(=O)OC)c(=O)n1C	inactive
CC(C)[C@H](C(=O)O[C@H](C#N)c1cccc(Oc2ccccc2)c1)c1ccc(Cl)cc1	inactive
